Assay results: PubChem BioAssay (EPA / NIEHS)
Inconclusive results are not listed. Activity calls are given as the source filed them. How the source made its calls, unless noted: active means hit-call score of the fitted dose curve at least 0.9, where 1 is the maximum; inconclusive means response in the unintended direction; inactive means score below 0.9.

How the values were obtained:
[1] = TOX21_p53_BLA_p2_viability: Viability Assessment in the Tox21 HCT-116 p53 Agonism Beta-lactamase Assay, Phase 2 (AID 2283591);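 further: compound exposure lasted 16 h at 37 °C; actives lower the ATP signal meaning cytotoxicity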
How it was run: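 HCT-116 p53-bla cells (4000/well) rested 5 h at 37C, then received compounds in DMSO (217-fold dilution) for 16 h at 37C, 5% CO2. After the CCF4 read, CellTiter-Glo was added; ATP luminescence was read after 30 min at room temperature.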

[2] = TOX21_p53_BLA_p5_viability: Viability Assessment in the Tox21 HCT-116 p53 Agonism Beta-lactamase Assay, Phase 5 (AID 2283600)
How it was run: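 HCT-116 p53 beta-lactamase reporter cells, 4000/well, were exposed to compound (pin transfer, 217-fold dilution) for 16 hours at 37C. Cellular ATP was read by CellTiter-Glo luminescence after 30 min at room temperature.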

[3] = UKN5_HCS_SBAD2_cell_viability: Viability Assessment in the University of Konstanz (UKN) Leist Lab Neurite Outgrowth Assay in human iPSC-derived immature Dorsal Root Ganglia Neurons (UKN5) (AID 2284056; active means hit-call score of the fitted dose curve at least 0.9, where 1 is the maximum; inactive means score below 0.9)
How it was run: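 iPSC-derived immature peripheral neurons (SBAD2) seeded on Matrigel with CHIR99021, SU5402 and DAPT, dosed 1 h later for 24 h. Viability from Hoechst H-33342 and calcein-AM live staining, high-content imaging; bidirectional fit versus DMSO.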

[4] = UKN5_HCS_SBAD2_neurite_outgrowth: University of Konstanz (UKN) Leist Lab Neurite Outgrowth Assay in human iPSC-derived immature Dorsal Root Ganglia Neurons (UKN5) (AID 2284070; active means hit-call score of the fitted dose curve at least 0.9, where 1 is the maximum; inactive means score below 0.9); details: actives raise or lower the signal
How it was run: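 Read-out: calcein-AM-stained neurite area by high-content imaging, Hoechst H-33342 for viability, after 24 h exposure of iPSC-derived immature dorsal root ganglia neurons. Activity fitted in both directions relative to DMSO baseline.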

[5] = UKN2_HCS_IMR90_neural_migration: University of Konstanz (UKN) Leist Lab Neural Crest Cell Migration Assay in human induced IMR90 Pluripotent Stem Cells (UKN2) (AID 2284204; active means hit-call score of the fitted dose curve at least 0.9, where 1 is the maximum; inactive means score below 0.9); details: actives raise or lower the signal
How it was run: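 iPSC-derived IMR90 neural crest cells on PLO/laminin/fibronectin were seeded around silicone stoppers; after stopper removal, migration in N2-S medium with EGF and FGF ran 24 h before 24 h chemical exposure. Calcein-AM/Hoechst high-content imaging; bidirectional fit versus DMSO.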

[6] = UKN4_HCS_LUHMES_neurite_outgrowth: University of Konstanz (UKN) Leist Lab Neurite Outgrowth Assay in human LUHMES cells (UKN4) (AID 2284206; active means hit-call score of the fitted dose curve at least 0.9, where 1 is the maximum; inactive means score below 0.9); details: actives raise or lower the signal
How it was run: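 Day 0 switch to differentiation medium; day 2 replate (30000 cells/well) without cAMP and GDNF; compounds added 30 min–2 h later. At 23.5 h, 30 min calcein-AM/H-33342 live stain, then imaging.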

[7] = UKN4_HCS_LUHMES_cell_viability: Viability Assessment in the University of Konstanz (UKN) Leist Lab Neurite Outgrowth Assay in human LUHMES cells (UKN4) (AID 2284232; active means hit-call score of the fitted dose curve at least 0.9, where 1 is the maximum; inactive means score below 0.9)
How it was run: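 Fluorescence intensity from high-content imaging of Hoechst H-33342/calcein-AM-stained cells served as the viability read-out. Human LUHMES precursors were differentiated 2 days, replated and treated 24 h; curves were fitted bidirectionally against DMSO.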

[8] = UKN2_HCS_IMR90_cell_viability: Viability Assessment in the University of Konstanz (UKN) Leist Lab Neural Crest Cell Migration Assay in human induced IMR90 Pluripotent Stem Cells (UKN2) (AID 2284233; active means hit-call score of the fitted dose curve at least 0.9, where 1 is the maximum; inactive means score below 0.9;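 further: viability of neural crest cells differentiated from IMR90 iPSC measured by calcein-AM fluorescence imaging; cells exposed to compound for 24 h after a 24 h migration phase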)
How it was run: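 iPSC-derived (IMR90) neural crest cells seeded around silicone stoppers on PLO/laminin/fibronectin; after 24 h migration in N2-S with EGF/FGF, chemical added for 24 h. Calcein-AM/Hoechst stained 30 min, high-content imaged; bidirectional fit versus DMSO.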

[9] = target: Cellular tumor antigen p53 (Homo sapiens) (UniProt P04637); test: TOX21_p53_BLA_p2_ratio: Tox21 HCT-116 p53 Agonism Beta-lactamase Assay, Ratio, Phase 2 (AID 2283592)
Chain of Cellular tumor antigen p53 (Homo sapiens) (P04637 whole entry, looked up): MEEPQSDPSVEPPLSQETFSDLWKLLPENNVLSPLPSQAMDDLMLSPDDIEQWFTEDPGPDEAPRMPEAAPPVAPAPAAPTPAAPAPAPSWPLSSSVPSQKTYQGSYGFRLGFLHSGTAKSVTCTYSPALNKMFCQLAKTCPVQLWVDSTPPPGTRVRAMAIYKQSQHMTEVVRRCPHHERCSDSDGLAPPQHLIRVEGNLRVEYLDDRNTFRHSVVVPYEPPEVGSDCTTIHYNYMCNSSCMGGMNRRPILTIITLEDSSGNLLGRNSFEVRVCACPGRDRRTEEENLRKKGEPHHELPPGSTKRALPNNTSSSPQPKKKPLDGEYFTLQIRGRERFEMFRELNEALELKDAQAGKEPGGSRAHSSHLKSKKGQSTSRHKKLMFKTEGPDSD
How it was run: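 HCT-116 cells with p53-responsive beta-lactamase reporter, 4000 cells/well, preincubated 5 h, then compound in DMSO (217-fold dilution) for 16 h at 37C. CCF4-AM substrate 2 h at room temperature; 460/530 nm emission ratio fitted upward versus DMSO.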

[10] = TOX21_p53_BLA_p3_viability: Viability Assessment in the Tox21 HCT-116 p53 Agonism Beta-lactamase Assay, Phase 3 (AID 2283593);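 further: cells exposed to compound for 16 h before reading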
How it was run: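 HCT-116 cells (4000/well) rested 5 h at 37C, then got DMSO compounds by pin tool (217-fold dilution) for 16 h at 37C, 5% CO2. After the bla read, CellTiter-Glo was added and luminescence read at 30 min, room temperature.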

[11] = target: Cellular tumor antigen p53 (Homo sapiens) (UniProt P04637); test: TOX21_p53_BLA_p3_ratio: Tox21 HCT-116 p53 Agonism Beta-lactamase Assay, Ratio, Phase 3 (AID 2283596)
How it was run: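 HCT116 p53-bla cells (4000/well) given compound in DMSO (217-fold dilution) after 5 h, incubated 16 h at 37C. CCF4-AM substrate 2 h at room temperature; 460/530 nm emission ratio, gain fitted against DMSO.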

[12] = target: Cellular tumor antigen p53 (Homo sapiens) (UniProt P04637); test: TOX21_p53_BLA_p5_ratio: Tox21 HCT-116 p53 Agonism Beta-lactamase Assay, Ratio, Phase 5 (AID 2283599)
How it was run: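 HCT-116 cells carrying a p53-inducible beta-lactamase reporter were seeded at 4000 cells/well and dosed after 5 h with compound in DMSO (217-fold dilution). After 16 h at 37C, CCF4-AM substrate was added for 2 h, and the 460/530 nm emission ratio was scored as gain-of-signal versus DMSO.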

[13] = target: Cellular tumor antigen p53 (Homo sapiens) (UniProt P04637); test: TOX21_p53_BLA_p4_ratio: Tox21 HCT-116 p53 Agonism Beta-lactamase Assay, Ratio, Phase 4 (AID 2283601)
How it was run: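 HCT116 cells carrying an inducible beta-lactamase reporter were plated at 4000 cells/well, rested 5 h, then exposed to compounds in DMSO (217-fold dilution) for 16 h at 37C. CCF4-AM substrate was loaded 2 h at room temperature; 460/530 nm emission ratio scored gain-of-signal versus DMSO.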

[14] = TOX21_p53_BLA_p4_viability: Viability Assessment in the Tox21 HCT-116 p53 Agonism Beta-lactamase Assay, Phase 4 (AID 2283597);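 further: hits lower the luminescence signal meaning cytotoxicity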
How it was run: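 HCT-116 p53-bla cells, 4000/well, dosed after 5 h attachment and incubated 16 h at 37 °C, 5% CO2. Viability from CellTiter-Glo ATP luminescence after 30 min at room temperature, taken after the beta-lactamase read; loss of signal indicates cytotoxicity.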

[15] = target: Thyroid hormone receptor alpha (Rattus norvegicus) + Thyroid hormone receptor beta (Rattus norvegicus) (UniProt P18113+P63059); test: TOX21_TR_LUC_GH3_Antagonist_Followup: Tox21 GH3 Thyroid Hormone Receptor Antagonism Luciferase Follow-Up Assay (AID 2283942)
How it was run: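 Rat pituitary GH3 cells with a TRα/TRβ-driven luciferase reporter, 5 h attachment, then 15 concentrations (92 uM to 5nM final) plus 1.0 nM T3 agonist, 24 h at 37C/5% CO2. ONE-Glo luminescence; signal change fitted against DMSO baseline.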

THRA (gene 7067) = THRA (gene 7067) (UniProt P10827); test: TOX21_TRA_COA_Antagonist_Followup_ratio: Tox21 Thyroid Hormone Receptor alpha Antagonism through Coactivator Recruitment Follow-Up Assay, Ratio (AID 2283953)
Chain of THRA (gene 7067) (P10827 whole entry, looked up, the tested form may be a part): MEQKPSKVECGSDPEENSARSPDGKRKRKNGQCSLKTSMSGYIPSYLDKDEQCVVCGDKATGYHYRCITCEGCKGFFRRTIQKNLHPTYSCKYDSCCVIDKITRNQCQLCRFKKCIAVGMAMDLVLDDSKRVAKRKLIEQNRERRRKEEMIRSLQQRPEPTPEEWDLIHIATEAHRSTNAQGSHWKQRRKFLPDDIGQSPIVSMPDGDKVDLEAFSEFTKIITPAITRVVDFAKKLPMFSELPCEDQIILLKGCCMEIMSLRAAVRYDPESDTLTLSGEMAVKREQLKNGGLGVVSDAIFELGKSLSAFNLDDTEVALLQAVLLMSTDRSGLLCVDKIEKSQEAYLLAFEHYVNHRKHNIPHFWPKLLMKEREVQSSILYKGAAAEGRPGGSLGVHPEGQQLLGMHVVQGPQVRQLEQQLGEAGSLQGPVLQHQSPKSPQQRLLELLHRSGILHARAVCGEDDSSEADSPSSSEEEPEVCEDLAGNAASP
How it was run: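 520:495 nm emission ratio (excitation 340 nm) reports fluorescein-SRC-2 peptide recruitment to GST-TRα LBD by TR-FRET with Tb anti-GST antibody. Values were normalized to DMSO (0%) and T3 control wells (100%); loss of signal indicated antagonism.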

[16] = TOX21_TRB_BLA_Antagonist_Followup_viability: Viability Assessment in the Tox21 Thyroid Hormone Receptor beta Antagonism Beta-lactamase (BLA) Follow-Up Assay (AID 2283961)
How it was run: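 HEK293T cells with GAL4-human TRβ LBD and UAS-bla reporter, 3,000 cells/well in 2% charcoal-stripped FBS medium; 11-point concentrations in triplicate, 18 h at 37C. Viability from ATP by CellTiter-Glo luminescence, 30 min RT, same plates.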

[17] = target: Retinoic acid receptor RXR-alpha (Homo sapiens) (UniProt P19793); test: TOX21_TR_RXR_BLA_Antagonist_Followup_ratio: Tox21 Thyroid Hormone Receptor beta Retinoid X Receptor alpha (RXRa) Antagonism Beta-lactamase (BLA) Follow-Up Assay, Ratio (AID 2283972)
Chain of Retinoic acid receptor RXR-alpha (Homo sapiens) (P19793 whole entry, looked up): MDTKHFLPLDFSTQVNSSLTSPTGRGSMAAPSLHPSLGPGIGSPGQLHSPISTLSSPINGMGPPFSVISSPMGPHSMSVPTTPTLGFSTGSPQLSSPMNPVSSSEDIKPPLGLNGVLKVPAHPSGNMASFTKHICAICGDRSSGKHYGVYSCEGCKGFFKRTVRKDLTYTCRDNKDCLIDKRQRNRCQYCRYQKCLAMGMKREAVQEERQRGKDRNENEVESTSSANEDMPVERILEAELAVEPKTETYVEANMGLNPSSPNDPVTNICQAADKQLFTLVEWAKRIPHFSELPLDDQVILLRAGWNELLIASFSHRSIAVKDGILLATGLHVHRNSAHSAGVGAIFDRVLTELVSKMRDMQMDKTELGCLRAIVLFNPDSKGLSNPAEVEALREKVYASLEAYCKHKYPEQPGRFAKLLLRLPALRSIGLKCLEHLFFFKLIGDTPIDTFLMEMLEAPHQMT
How it was run: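 RXRa-UAS-bla HEK293T cells, 2,500/well in phenol red-free DMEM with 2% charcoal-stripped FBS, 5 h attachment, then compounds (11 concentrations, triplicate) for 16 h at 37C; FRET-B/GCCF4-AM substrate 2 h RT; 460:530 nm ratio, loss of signal vs DMSO.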

[18] = TOX21_TR_RXR_BLA_Antagonist_Followup_viability: Viability Assessment in the Tox21 Thyroid Hormone Receptor beta Retinoid X Receptor alpha (RXRa) Antagonism Beta-lactamase (BLA) Follow-Up Assay (AID 2283979)
How it was run: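 RXRa-UAS-bla HEK293T cells seeded 2,500/well in phenol red-free DMEM with 2% charcoal-stripped FBS, attached 5 h, then exposed to compounds at 11 concentrations in triplicate for 16 h at 37C/5% CO2. Viability read by CellTiter-Glo ATP luminescence; bidirectional fit versus DMSO.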

Measured: AC50

CN1CC[C@]23c4c5ccc(O)c4O[C@H]2[C@@H](O)C=C[C@H]3[C@H]1C5
inactive: [1] | [2] | [3] | [4] | [5] | [6] | [7] | [8]

CCCCC(CC)COC(=O)OOC(C)(C)C (centres undefined)
inactive: [9] | [10] | [11] | [12] | [13]

CCC(=O)O[C@H]1[C@@H](N2CCCCC2)C[C@H]2[C@@H]3CC[C@H]4C[C@H](OC(C)=O)[C@@H](N5CCCCC5)C[C@]4(C)[C@H]3CC[C@@]21C
inactive: [9] | [10] | [11] | [2]

CC(C)(O)C(Cl)(Cl)Cl
inactive: [9] | [10] | [11] | [2]

ClCOCCl
inactive: [9] | [10] | [11] | [12] | [2]

ClC=CCCl
inactive: [9] | [10] | [11] | [14] | [12] | [13]

Cc1cccc(Cc2cnc[nH]2)c1C
inactive: [9] | [10] | [11] | [12] | [2] | [13]

C=CCCC#N
inactive: [9] | [10] | [11] | [14] | [2]

CNC(C)Cc1ccccc1 (centres undefined)
inactive: [9] | [10] | [11] | [12]

CC(=O)OC1CN2CCC1CC2 (centres undefined)
inactive: [9] | [10] | [11] | [12] | [2] | [13]

CN=CNc1ccc(C)cc1C
inactive: [9] | [10] | [11] | [12] | [2] | [13]

N#CSCc1ccccc1
active: [9] 80.2 µM | [11] 30.7 µM
inactive: [10] | [14] | [12] | [13]

CCOC(=O)C(Cl)C(C)=O (centres undefined)
inactive: [9] | [10] | [11] | [12] | [2] | [13]

CC(N)Cc1ccc2c(c1)OCO2 (centres undefined)
inactive: [9] | [10] | [11] | [12] | [2] | [13]

CN1C(=O)[C@@H](NC(=O)c2cc3ccccc3[nH]2)N=C(c2ccccc2)c2ccccc21
not listed: [1] | [2] | [3] | [4] | [5] | [6] | [7] | [8]
inactive: all other assays above

CC1N=C(N)OC1c1ccccc1 (centres undefined)
inactive: [9] | [10] | [11] | [2] | [13]
active: [14] 26 µM
